Luciferase inh – inhibitors of firefly (Photinus pyralis) luciferase; purified P. pyralis luciferase, luminescence, biochemical; Potency, µM (doses to about 115 µM), most hits filed as inhibitors; 2.5% of 76,000 active; also: nearly all actives have a fitted effect of over 65% in size
Target sequence (P08659 whole entry, looked up): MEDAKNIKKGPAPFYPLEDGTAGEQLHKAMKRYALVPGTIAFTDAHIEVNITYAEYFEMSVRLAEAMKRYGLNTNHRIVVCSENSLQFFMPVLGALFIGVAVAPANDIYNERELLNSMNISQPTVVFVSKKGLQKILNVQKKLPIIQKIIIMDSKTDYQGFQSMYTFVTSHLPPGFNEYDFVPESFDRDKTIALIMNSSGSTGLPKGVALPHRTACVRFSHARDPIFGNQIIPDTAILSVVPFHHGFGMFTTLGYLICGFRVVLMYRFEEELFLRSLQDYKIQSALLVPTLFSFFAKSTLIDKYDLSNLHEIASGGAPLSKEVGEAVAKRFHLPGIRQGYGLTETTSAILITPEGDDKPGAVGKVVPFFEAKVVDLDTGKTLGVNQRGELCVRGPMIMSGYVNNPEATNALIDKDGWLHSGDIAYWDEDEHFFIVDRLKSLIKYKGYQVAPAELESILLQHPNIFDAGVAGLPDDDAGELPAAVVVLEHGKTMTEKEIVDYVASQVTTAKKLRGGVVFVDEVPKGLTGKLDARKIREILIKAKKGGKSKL
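Luminescence read by CCD imaging after purified firefly luciferase (10nM final) was added to substrate buffer holding 10uM D-luciferin and 10uM ATP, pH 7.5, pre-dosed with compound.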
HEK cytotox – cytotoxic compounds in HEK 293 cells; HEK 293 viability, ATP luminescence (CellTiter-Glo), 48-72 h; Potency, µM (series often up to 115 µM), for inactives: at the top dose activity change, negative = cytotoxicity, usual class: inhibitors; 6.6% of 94,000 active; also: nearly all actives have a fitted effect of over 60% in size
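Luminescence from cellular ATP, measured with CellTiter-Glo, indicates HEK 293 viability. Cells plated at 250 cells/well are treated with compound for 48 or 72 hr at 37 degree Celsius before reagent addition.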
NIH3T3 tox – NIH 3T3 cell cytotoxicity; NIH 3T3 viability, CellTiter-Glo ATP luminescence, 48-72 h; Potency, µM (titrated, usually from 96.7 µM), for the others: at the top dose activity change, negative = cytotoxicity, most hits filed as inhibitors; 4.3% of 94,000 active; also: nearly all actives have a fitted effect of over 55% in size
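First NIH 3T3 cells are plated at 400 cells/well; next compound is pinned in; then plates incubate 48 or 72 hr at 37 °C; finally CellTiter-Glo is added and luminescence read after 10 min.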
hNpr1 antagonist – human Npr1 receptor antagonism; HEK293 hNpr1 GloSensor cGMP, ANP-stimulated luminescence; Potency, µM (series often up to 46.3 µM), for the others: top-dose activity change, negative = inhibition, hits mostly inhibitors; 1.6% of 76,000 active; calls by dose curve; also: nearly all actives have a fitted effect of over 60% in size
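HEK293 cells stably expressing human Npr1 and cGMP GloSensor pGS-40F, loaded 2 h with 2% GloSensor reagent, given compound 30 min at room temperature. Luminescence read before and 20 min after 0.1 nM hNppA.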
* = called active by the depositor; i = inactive; u = inconclusive; x = no result given; [ ] = dose if it differs, or a comment. Hits are enriched below; roughly 11% of the tested compounds scored in any of these assays. Unless noted, calls follow the shape of the dose curve; as a rule, active = well fitted curve in the direction sought with a large enough effect; inconclusive = small, poorly fitted or top-dose-only effect, or another doubt; inactive = no such curve, though single readings can be large; an effect the other way counts as inactive or inconclusive. % is scaled to controls: 0 for no effect and ±100 for the full control effect; potency is read from the fitted curve at half-maximal effect.

SMILES | Luciferase inh | HEK cytotox | NIH3T3 tox | hNpr1 antagonist
COc1cc2c(cc1CCc1ccccc1)N(C(=O)Cc1ccc3c(c1)OCO3)CC21CCN(C(C)=O)CC1 | i | -24% | u | -17%
Cc1nc(-c2ccc(N(C)C)cc2)cc([C@H]2CN3CC[C@H]2C[C@@H]3CNC(=O)C(C)(C)C)n1 | i | 56µM* | 89µM* | 1%[70.6 µM]
COc1cc2c(cc1OCc1ccccc1)N([S+](=O)([O-])c1cn(C)cn1)CC21CCN(C)CC1 | i | u | u | -2%
COc1cc2c(cc1-c1ccc(O)c(F)c1)NC(=O)C21CCN(C(C)=O)CC1 | i | -24%[172 µM] | 28µM* | -9%[70.6 µM]
CCC1(N2CCN(C(=O)COc3cccc(Cl)c3)CC2)CCN(C(=O)NC)C1 (stereo unspecified) | i | -28% | -37% | -18%
CC(=O)c1ccc(NC(=O)NC[C@H]2C[C@@H]3CCN2C[C@@H]3CN2CCC(Cc3ccccc3)CC2)cc1 | i | u | u | 7%
O[C@H]1[C@H](NCC2CCCC2)[C@@H](c2ccccc2)C[C@H]1O | i | u | -14%[230 µM] | -12%[70.6 µM]
Cc1cccc(OCC(=O)N2CC(N(Cc3ccncc3)CC(C)C)C2)c1 | x | u | -28% | x
Cc1nc(-c2ccc(N(C)C)cc2)cc([C@H]2CN3CC[C@H]2C[C@@H]3COC(=O)Nc2ccccc2)n1 | i | u | 4µM* | -25%
COc1ccc(C(=O)N2[C@H]3CC[C@@H]2c2cnc(-c4ccc(F)cc4)nc2C3)cc1F | i | 0% | -11% | u
O=C(NC[C@H]1C[C@@H]2CCN1C[C@@H]2CN1CCC(Cc2ccccc2)CC1)c1ccc(C(F)(F)F)cc1 | i | 79µM* | u | 1%
CCOC(=O)[C@@H]1[C@H]2c3ccccc3N(C)C(=O)[C@H]2N(C(=O)c2cccs2)[C@@H]1c1ccccc1 | x | 79µM* | u | x
Cc1cnc(N2CC3CCC(C2)N3CC(F)(F)F)c([N+](=O)[O-])c1 | x | -7% | -17% | x
C#CCN1C(=O)[C@@H]2[C@H](c3ccccc31)[C@@H](C(=O)OCC)[C@@H](c1ccccc1)N2C(=O)c1ccco1 | x | 32µM* | u | x
COc1cc2c(cc1CCc1ccccc1)N(C(=O)c1ccc3[nH]ccc3c1)CC21CCN(C(C)=O)CC1 | i | u | u | -23%
CC(=O)c1ccc(NC(=O)NC[C@H]2C[C@@H]3CCN2C[C@@H]3c2cc(-c3cccs3)nc(C)n2)cc1 | i | 89µM* | u | -2%
COc1cc2c(cc1OCc1ccccc1)N(C(=O)COc1ccccc1)CC21CCN(C)CC1 | i | 28µM* | 22µM* | 0%
Cc1ncsc1CN1CC(CO)C2(CCNCC2)C1 (stereo unspecified) | i | -9% | -12% | 8%
COc1cc2c(cc1OC1CCCC1)NC(=O)C21CCN(c2ncc(C(C)C)cn2)CC1 | i | u | u | -2%[70.6 µM]
C=C[C@H]1CN2CC[C@H]1C[C@@H]2CNC(=O)Nc1cccc(C(F)(F)F)c1 | i | 100µM* | u | -1%[70.6 µM]
O=C1NC2(CCN(Cc3ccncc3)C2)Oc2ccccc21 (stereo unspecified) | i | -13%[172 µM] | -19%[138 µM] | 0%[70.6 µM]
CSc1cccc(NC(=O)NC[C@H]2C[C@@H]3CCN2C[C@@H]3CN(C)c2ccccc2)c1 | u | 25µM* | 32µM* | -17%[70.6 µM]
CC(=O)c1cccc(NC(=O)NC[C@H]2C[C@@H]3CCN2C[C@@H]3c2cc(-c3cccs3)nc(C)n2)c1 | i | 22µM* | 32µM* | -2%
COc1cc2c(cc1OCc1ccccc1)N(C(=O)c1c[nH]c3ccccc13)CC21CCN(C)CC1 | i | 22µM* | 20µM* | -4%
C#C[C@H]1CN2CC[C@H]1C[C@@H]2COC(=O)Nc1ccc(OC(F)(F)F)cc1 | i | u | 40µM* | u
SMILES | Luciferase inh | HEK cytotox | NIH3T3 tox | hNpr1 antagonist
c1ccc(C2=NOC3(CCCN(Cc4cccnc4)C3)C2)nc1 (stereo unspecified) | x | i | -15% | x
OCC1CN(c2ncccn2)CC12CCNCC2 (stereo unspecified) | i | i | -24% | 2%
Cn1nc(-c2ccccc2)cc1[C@H]1CN2CC[C@H]1C[C@@H]2CNS(=O)(=O)Cc1ccccc1 | i | 79µM* | 79µM* | 6%
CCCNC(=O)OC[C@H]1C[C@@H]2CCN1C[C@@H]2c1cc(-c2cccs2)nc(C)n1 | i | 112µM* | u | 0%[70.6 µM]
C#C[C@H]1CN2CC[C@H]1C[C@@H]2CNS(=O)(=O)c1ccc(Cl)cc1 | i | -13%[172 µM] | -25%[174 µM] | 2%[70.6 µM]
CN(C[C@H]1CN2CC[C@H]1C[C@@H]2CNC(=O)c1ccc(C(F)(F)F)cc1)c1ccccc1 | i | 28µM* | 45µM* | u
CN(C[C@H]1CN2CC[C@H]1C[C@@H]2CNC(=S)NCc1ccco1)c1ccccc1 | i | 40µM* | 28µM* | 2%[70.6 µM]
COc1ccc(NC(=O)NC[C@H]2C[C@@H]3CCN2C[C@@H]3c2cc(C3CCCC3)nn2C)cc1 | i | u | u | -8%
COc1cc2c(cc1Oc1ccccc1)NC(=O)C21CCN(C(=O)c2ccccc2)CC1 | i | u | u | u
COc1ccc(-c2cnc3[nH]cc(CC(=O)N4CCN(C)CC4)c3c2)cc1OC | i | -22%[172 µM] | u | 5%[70.6 µM]
CCCNC(=O)OC[C@H]1C[C@@H]2CCN1C[C@@H]2c1cc(-c2ccc3ccccc3c2)nn1C | i | 63µM* | 32µM* | -10%[70.6 µM]
CC[C@H]1CN2CC[C@H]1C[C@@H]2CNC(=O)Nc1cccc(SC)c1 | i | -24%[172 µM] | -22%[174 µM] | 2%[70.6 µM]
Cc1nc(-c2ccco2)cc([C@H]2CN3CC[C@H]2C[C@@H]3CNC(=O)NC2CCCCC2)n1 | i | u | 100µM* | 1%[70.6 µM]
COc1ccc(NC(=O)NC[C@H]2C[C@@H]3CCN2C[C@@H]3CN2CCN(c3ncccn3)CC2)cc1 | i | -2% | -3% | 2%
O=C(Nc1ccc2n(c1=O)C[C@H]1C[C@@H]2CN(Cc2ccc(F)cc2)C1)c1cccs1 | u | 25µM* | u | u
CCOC(=O)[C@H]1CN(C(=O)NC2CCCC2)[C@]2(C)C(=O)N(CC3CC3)c3ccccc3[C@H]12 | x | 32µM* | u | x
Cn1nc(-c2cccs2)cc1[C@H]1CN2CC[C@H]1C[C@@H]2CNS(=O)(=O)c1ccccc1 | i | -26% | u | 3%
CCN(CC)C[C@H]1CN2CC[C@H]1C[C@@H]2CNC(=O)Nc1cccc(SC)c1 | i | 50µM* | 40µM* | -3%[70.6 µM]
O=C(O)COCC(=O)N1C[C@@H]2C[C@H](C1)c1ccc(-c3cc4ccccc4s3)c(=O)n1C2 | u | -8% | -9% | 3%
CCC1(N2CCN(C(=O)Cc3c[nH]c4ccccc34)CC2)CCN(S(C)(=O)=O)C1 (stereo unspecified) | i | -7% | -22% | -16%
Fc1cnccc1CN1CC[C@@H]2CN(Cc3ccccc3)[C@@H]2C1 | x | -24% | -14% | x
CCC(CC)c1cc([C@H]2CN3CC[C@H]2C[C@@H]3CNC2CCN(C(C)=O)CC2)nc(-c2ccncc2)n1 | i | 79µM* | u | -8%

Source: PubChem
